# Laboratory results as given in PubChem BioAssay (NCATS).
# Results filed as inconclusive are left out. A number with no mark means an inactive call. Calls follow the shape of the dose curve; as a rule, active = well fitted inhibition curve with a large enough effect; inconclusive = small, poorly fitted or top-dose-only effect; inactive = no such curve, though single readings can be large or run the other way.
# Assay: qHTS assay for measurement of the activity of small molecule inhibitors on Zika virus induced Caspase-3 activity in human iPSC derived neural progenitor cells (hNPCs) (AID 1224857); also: nearly all actives have a fitted effect of over 65% in size
# Conditions: hNPCs ZIKV-induced caspase-3/7, Caspase-Glo luminescence, 6 h; series mostly up to 45.7 µM; activity change, negative = inhibition: at the top concentration
# From the text: National Center for Advancing Translational Sciences [NCATS]
# Johns Hopkins University School of Medicine
# Increase in the Caspase-3 activity indicates an activation of apoptosis cell death pathway caused by Zika virus infection in certain types of neuronal cells including human neural progenitor cells (hNPCs), astrocytes, and astrocytoma cell line (SNB-19). This cell-based caspase-3 activity assay measures the increased caspase-3 activity in the human iPSC derived neural progenitor cells (hNPCs) after a 6-hour Zika virus infection with a luminescence readout. A decrease in the luminescence signal in this assay by small molecule treatment indicates an inhibitory effect of that small molecule on the Zika virus induced caspase-3 activity that may correlate with its effect on reduction of Zika virus caused cell death.
# The medium for hNPCs consists of DMEM/F12, N2 supplement (ThermoFisher, Cat.# 17502048), NEAA (ThermoFisher, Cat. # 11140050), 2 ug/ml heparin, 2 uM cyclopamine, and B27 (ThermoFisher, Cat. # 17504044). A Caspase-Glo 3/7 assay kit (catalog number G8092; Promega, Madison, WI) was used to detect caspase-3 activity induced by Zika virus infection in human cells. The reagent mixture was reconstituted as described in the protocol from the manufacturer. Polystyrene tissue culture treated and PDL coated white plates were obtained from Greiner Bio-One (Monroe, NC). Cells were seeded in 384- or 1536-well assay plates and cultured at 37 C with 5% CO2 for 16 to 20 hours. The typical cell seeding density in the 1536-well plate assay is 350 cells/well in 3 ul medium for hNPCs in tissue culture treated plates. Compounds were added to cells and incubated for one hour before addition of ZIKV solution to cells (2 FFU/cell). After incubation at 37 C with 5% CO2 for 6 hours, the reagent mixture of Caspase-Glo 3/7 assay kit was added to each well, followed by incubation at room temperature for 30 minutes. The luminescence intensity of the assay plates was measured using a ViewLux plate reader (PerkinElmer). Data were normalized by using the cell-containing wells without ZIKV as a negative control (0% induction of caspase 3/7 activity) and wells containing ZIKV infected cells (Caspase-3 activity induced) as a positive control (100% induction of caspase 3 activity). The percentage inhibitions of the increased Caspase-3 activity by small molecule inhibitors were then calculated.
row,SMILES,"activity change, negative = inhibition"
1,NC1CCN(c2nc3c(cc2F)c(=O)c(C(=O)O)cn3-c2ccc(F)cc2F)C1 (stereo not given),10.6%
2,CCN(CC)CCOC(=O)C1(c2ccccc2)CCCC1,-5.93%
3,COc1ccc(CCN(C)CCCN2CCc3cc(OC)c(OC)cc3CC2=O)cc1OC,-4.35%
4,OC[C@H]1O[C@@H]2O[C@H]3[C@H](O)[C@@H](O)[C@@H](O[C@H]4[C@H](O)[C@@H](O)[C@@H](O[C@H]5[C@H](O)[C@@H](O)[C@@H](O[C@H]6[C@H](O)[C@@H](O)[C@@H](O[C@H]7[C@H](O)[C@@H](O)[C@@H](O[C@H]8[C@H](O)[C@@H](O)[C@@H](O[C@H]1[C@H](O)[C@H]2O)O[C@@H]8CO)O[C@@H]7CO)O[C@@H]6CO)O[C@@H]5CO)O[C@@H]4CO)O[C@@H]3CO,4.63%
5,CN1CCC(OC(c2ccccc2)c2ccccc2)CC1,-3.82%
6,O=C(Nc1cccc(C2=NCCN2)c1)Nc1cccc(C2=NCCN2)c1,-4.01% [at 20.5 µM]
7,CC1(C)OC[C@@H]2O[C@@]3(C(=O)O)OC(C)(C)O[C@H]3[C@@H]2O1,6.59%
8,O=C1c2cccc3c2[C@H](CCC3)CN1[C@@H]1CN2CCC1CC2,8.23%
9,FC1(F)C(F)(F)C(F)(F)C2(F)C(F)(F)C(F)(F)C(F)(F)C(F)(F)C2(F)C1(F)F (stereo not given),-5.82%
10,CCC(C(=O)OCCOCCN(CC)CC)c1ccccc1 (stereo not given),-11.2%
11,COc1ccc(S(=O)(=O)N2c3ccc(Cl)cc3[C@@](O)(c3ccccc3Cl)[C@H]2C(=O)N2CCC[C@@H]2C(N)=O)cc1OC,35.7%
12,CC(O)Cn1cnc2c1c(=O)n(C)c(=O)n2C (stereo not given),-10.4%
13,CC(C)Cn1cnc2c1c(=O)n(C)c(=O)n2C,-12%
14,NC(=O)C1(N2CCCCC2)CCN(CCCC(=O)c2ccc(F)cc2)CC1,6.12%
15,Nc1nc(N)c(-c2ccccc2)s1,51.1%
16,COc1cc(C(=O)NCc2ccc(OCCN(C)C)cc2)cc(OC)c1OC,-5.32%
17,O=C(CCN1CCN2CCCC2C1)N1c2ccccc2Sc2ccc(Cl)cc21 (stereo not given),-4.68% [at 20.5 µM]
18,CCc1nn(CCCN2CCN(c3cccc(Cl)c3)CC2)c(=O)n1CCOc1ccccc1,11.4%
19,CCC(CC)(CC(=O)Nc1cccc(/C=C/c2nc(C3CCC3)cs2)c1)C(=O)O,25.7%
20,CC(=O)NCCCCCC(=O)O,1.63%

row,SMILES,"activity change, negative = inhibition"
1,CCOc1ccccc1OCCN[C@H](C)Cc1ccc(OC)c(S(N)(=O)=O)c1,-3.21%
2,OCCOCCN1CCN(C2=Nc3ccccc3Sc3ccccc32)CC1,-1.67%
3,COc1cc([C@H]2Oc3cc([C@H]4Oc5cc(O)cc(O)c5C(=O)[C@@H]4O)ccc3O[C@@H]2CO)ccc1O,-18.9%
4,c1ccc(CC2=NCCN2)cc1,14.7%
5,CCCCCCCCNC(C)C(O)c1ccc(SC(C)C)cc1 (stereo not given),6.13%
6,CCC1Nc2cc(Cl)c(S(N)(=O)=O)cc2S(=O)(=O)N1 (stereo not given),-5.31%
7,N=C(N)N1CCc2ccccc2C1,-12.7% [at 4.53 µM]
8,O=C(Nc1ncc([N+](=O)[O-])s1)c1cccs1,-174%
9,O=[N+]([O-])c1ccc(/C=N\O)o1,-9.98%
10,O=C(CCCN1CC=C(n2c(=O)[nH]c3ccccc32)CC1)c1ccc(F)cc1,12.9%
11,Cc1ccc(O)c([C@H](CCN(C(C)C)C(C)C)c2ccccc2)c1,1.16%
12,CN1CCN(CCC(=O)N2c3ccccc3Sc3ccc(C(F)(F)F)cc32)CC1,17.7%
13,NCc1ccccc1Sc1ccccc1CO,-2.48%
14,CCCCCCCCCCCCCCCCO,-5.32%
15,CC[N+](C)(CC)CCOC(=O)C(O)(c1ccccc1)C1CCCCC1 (stereo not given),-8.68%
16,CCCCCCCCCCCCCC[N+](C)(C)Cc1ccccc1,52.9%
17,CC(C)Cc1ccc(CC(=O)O)cc1,-6%
18,C#C[C@]1(O)CC[C@H]2[C@@H]3CCC4=CC(=O)CC[C@@H]4[C@H]3CC[C@@]21CC,-21.7%
19,C#C[C@]1(O)CC[C@H]2[C@@H]3CCc4cc(OC)ccc4[C@H]3CC[C@@]21C,-3.09%
20,O=C(N/N=C/c1ccc([N+](=O)[O-])o1)c1ccc(O)cc1,-23.3%
